Assay results published in PubChem BioAssay AID588675 (Johns Hopkins Ion Channel Center, 2011).
The whole screen tested about 310,000 compounds, of which about 1,900 (0.61%) were called active.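 The calls were made as follows: active = plate-corrected calcium response at least 3 library SD above typical, normal starting fluorescence, not activating the receptor alone; inactive = the rest.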 Only a selection was taken, and actives are over-represented in it overall.

Molecular target: Mas-related G-protein coupled receptor member X1 (Homo sapiens) (UniProt Q96LB2)
Sequence (Q96LB2 whole entry, looked up): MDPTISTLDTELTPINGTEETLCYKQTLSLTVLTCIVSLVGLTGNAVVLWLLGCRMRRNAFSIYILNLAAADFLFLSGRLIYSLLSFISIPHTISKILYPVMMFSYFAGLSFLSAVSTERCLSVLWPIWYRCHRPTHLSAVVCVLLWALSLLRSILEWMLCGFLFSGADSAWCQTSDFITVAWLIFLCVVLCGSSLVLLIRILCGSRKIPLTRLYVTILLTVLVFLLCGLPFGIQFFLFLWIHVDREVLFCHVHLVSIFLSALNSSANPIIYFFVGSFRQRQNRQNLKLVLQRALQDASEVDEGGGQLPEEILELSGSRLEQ
Assay: positive allosteric modulators of MrgX1, primary screen, HEK293 cells, Fluo-4 calcium flux (AID 588675);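 also: compound read alongside a low EC10 to EC30 dose of BAM8-22 agonist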;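 as to B-score: peak minus trough fluorescence over baseline measured at the second addition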
Details: MrgX1-HEK293, Fluo-4 calcium flux, FDSS, at 10 µM; active compounds read high

| SMILES | B-score |
| --- | --- |
| O=C(OCc1ccc([N+](=O)[O-])cc1)C1CC(=O)N(Cc2ccccc2Cl)C1 (stereo not given) | inactive |
| Cc1cc(NC(=O)OC(C)C)ccc1-c1ccc(NC(=O)OC(C)C)cc1C | inactive |
| COc1ccc(NC(=O)CN(C)C(=O)c2cc(-c3ccc(C)o3)nc3ccccc23)cc1 | inactive |
| COc1cccc(Cn2cnc3c([N+](=O)[O-])c(C)c(C)cc32)c1 | inactive |
| COc1ccccc1C(CNC(=O)c1cccc(NS(=O)(=O)c2ccc(Br)cc2)c1)N(C)C (stereo not given) | inactive |
| CC1CN(S(=O)(=O)c2cccc(C(F)(F)F)c2)CN1C(=O)N1CCOCC1 (stereo not given) | inactive |
| S=C(NCCc1ccccc1)NCC1CCCO1 (stereo not given) | inactive |
| CCN(c1cccc(C)c1)S(=O)(=O)c1ccc(-c2coc(C)n2)cc1 | 8.56 (active) |
| CC(C)CC(=O)N/C(N)=N/c1nc2ccccc2s1 | 12.9 (active) |
| O=C(c1cc(-c2ccc(F)cc2)on1)N1CCN(c2ccc(F)cc2)CC1 | inactive |
| C#CCOCCOCCOCCNc1nc(N2CCN(C(=O)CCCCCCCCCCNC(=O)[C@H](CCCCN)n3cc(C)nn3)CC2)nc(N2CCN(C(=O)CCCCCCCCCCNC(=O)[C@H](CO)n3cc(CCCSC)nn3)CC2)n1 | inactive |
| Cc1ccc(C(=O)Nc2nnc(-c3ccncc3)s2)o1 | inactive |
| Cc1c(CCC(=O)O)c(=O)oc2cc3occ(-c4ccccc4)c3cc12 | 7.5 (active) |
| Cc1ccc(-n2ccc(=O)c(C(=O)O)n2)cc1 | inactive |
| CN1CC(c2ccccc2)C2(COc3ccccc3C2=O)C12C(=O)Nc1ccccc12 (stereo not given) | inactive |
| CN1CCN(CCC(=O)N/N=C/C=C2\N(C)c3ccccc3C2(C)C)CC1 | inactive |
| COc1cccc(CN(C)CC(O)COC(c2ccccc2)c2ccccc2C)c1 (stereo not given) | inactive |
| COC(=O)c1c(NC(=O)COC(=O)[C@@H](NS(=O)(=O)c2ccccc2)C(C)C)sc2c1CCC2 | inactive |
| CCOC(=O)N1CCN(C(=O)CSc2nc(C)nc3c2c(=O)n(C)c(=O)n3C)CC1 | inactive |
| O=C(NC(Cc1ccccc1)C(=O)O)/C(=C\c1ccccc1)NC(=O)c1ccco1 (stereo not given) | inactive |
| N/C(=N\OC(=O)CCn1cccc(C(F)(F)F)c1=O)c1ccc(OC(F)(F)F)cc1 | inactive |
| O=C(c1noc2c1CCCC2)N1CCc2ccccc2C1 | inactive |
| Cc1c(C(=O)N(C)CCc2cnn(C)c2)oc2c(F)cccc12 | inactive |
| CS(=O)(=O)c1ccc2c(c1)SC1=NC(=O)/C(=C/c3ccco3)C(=N)N12 | inactive |

| SMILES | B-score |
| --- | --- |
| C=CCn1cc(Cl)cc(C(=O)Nc2ccccc2)c1=O | inactive |
| CC(C(=O)N=Nc1c(O)n(C)c2ccc(Br)cc12)n1cnc2ccccc2c1=O (stereo not given) | inactive |
| Cc1[nH]n(-c2ccc(Cl)cc2)c(=O)c1/C=N/n1c(C)nc2ccccc2c1=O | 11.4 (active) |
| Cn1c(-c2ccc(F)cc2)cc2onc(-c3ccccc3Cl)c2c1=O | inactive |
| CC1(C)CC(=O)CC2(C1)NCC(c1ccccc1Cl)c1c2[nH]c2ccccc12 (stereo not given) | 13.7 (active) |
| CCCC1CCC(=NNC(=S)NCCc2ccccc2)CC1 (stereo not given) | inactive |
| O=C1C(Cc2ccc(O)cc2)NC(=S)N1Cc1ccccc1 (stereo not given) | 9.49 (active) |
| COc1ccccc1CNS(=O)(=O)c1c(C)[nH]c(C)c1C(=O)N1CCCCC1 | inactive |
| COc1cccc(NC(=O)CSc2nnc(Cc3ccc(OC)c(OC)c3)o2)c1 | 10.7 (active) |
| CCC(C)Sc1nc(C)nc2c1c(=O)n(C)c(=O)n2C (stereo not given) | 17.1 (active) |
| COc1cc(C)c(C)cc1S(=O)(=O)N1CCCc2ccccc21 | 7.48 (active) |
| O=C(NC(=S)NC1CCCCC1)c1ccc(Cl)cc1 | inactive |
| COc1ccccc1-n1nnnc1S(=O)(=O)Cc1ccc(Cl)cc1 | inactive |
| O=C(CNS(=O)(=O)c1ccccc1)N1CCN(C(=O)c2ccco2)CC1 | inactive |
| COCCn1c(CN2CCC(Cc3ccccc3)CC2)nc2c1c(=O)n(C)c(=O)n2C | inactive |
| COCCNC(=O)C1CCN(S(=O)(=O)c2ccc3c(c2)OCCO3)CC1 | 24.9 (active) |
| Fc1ccccc1/C=C1\CCCC2=C1Nc1ncnn1C2c1ccccc1F (stereo not given) | 7.46 (active) |
| COC(=O)c1ccc(NC(=O)C(C)N2C(=O)c3ccccc3C2=O)cc1 (stereo not given) | inactive |
| C/C(=N\NC(=S)Nc1ccc(C)cc1)c1cc2ccccc2o1 | inactive |
| COc1ccc(CN(C)C(=O)Cc2ccsc2)c(OC)c1OC | inactive |
| CC(=O)N1c2ccc(S(=O)(=O)N3CCCC(C(=O)NCc4ccc(Cl)cc4)C3)cc2CC1C (stereo not given) | inactive |
| CCCc1ccc(OCC(=O)NNC(=S)NC(=O)c2ccco2)cc1 | 11.9 (active) |
| Cc1nc2ccccc2n1CC(O)c1ccccc1 (stereo not given) | inactive |
| O=C(ON=C1CCN(S(=O)(=O)c2ccccc2)CC1)c1ccc(Cl)cc1 | inactive |

| SMILES | B-score |
| --- | --- |
| Brc1ccccc1C1Nc2cccc3cccc(c23)N1 | 11.9 (active) |
| CN(Cc1ccccc1)C(=O)C1CCCN(c2ncnc3c2nc2n3CCCCC2)C1 (stereo not given) | inactive |
| O=C(c1cc2c(s1)CCC2)N1CCN(c2ccccc2)CC1 | inactive |
| Cc1ccc(C2C3=C(Nc4[nH]n(-c5ccccc5)c(=O)c42)c2ccccc2C3=O)cc1 (stereo not given) | inactive |
| O=C(Nc1ccc(F)cc1)c1cc2c(s1)CCCC2 | inactive |
| COC(=O)Cn1c(=NC(=O)c2cc(OC)c(OC)c(OC)c2)sc2cc(OC)ccc21 | inactive |
| CC(=O)c1ccc(N=C2SCCCN2C(=O)C2CCCCC2)cc1 | inactive |
| Cc1ccc(SCC(=O)c2cc(C)c(OC(=S)N(C)C)c(C)c2)cc1 | inactive |
| CC(/C=C/c1ccccc1)=N\NC(=O)C1CC1(C)c1ccccc1 (stereo not given) | inactive |
| CCOc1ccc(NC(=O)CCS(=O)(=O)c2ccc3c(c2)CCCN3C(=O)CC)cc1 | inactive |
| CCOc1ccc(NC(=O)C(C)N2C(=O)c3ccccc3C2=O)cc1 (stereo not given) | inactive |
| CCOC(=O)C1(Cc2ccccc2C)CCCN(S(C)(=O)=O)C1 (stereo not given) | inactive |
| COCCNC(=O)c1ccc2nc(Cc3ccc(OC)c(OC)c3)oc2c1 | inactive |
| CCOc1cc(/C=C(\C#N)c2nc(-c3cccs3)c(NC(C)=O)s2)ccc1O | inactive |
| COc1ccc(F)c(-c2nc(CN3CCC(c4ccccc4)CC3)c(C)o2)c1 | inactive |
| Cc1cc(C)c(NC(=O)CN2C(=O)NC(Cc3ccccc3)C2=O)c(C)c1 (stereo not given) | inactive |
| COc1ccc(C2c3[nH]c4ccccc4c3CCN2CCCn2cccn2)cc1C (stereo not given) | inactive |
| CC1CCCC(C)N1/N=C/c1ccccc1OC(F)F (stereo not given) | inactive |
| O=C(Nc1nnc(-c2ccccc2F)s1)c1ccccc1F | inactive |
| Cc1ccc(S(=O)(=O)N(C)c2nc3ccccc3n3c(C(C)C)nnc23)cc1 | 6.54 (active) |
| CCC1=NN2C(=N)/C(=C/c3cc(C)n(-c4ccccc4)c3C)C(=O)N=C2S1 | inactive |
| COC(=O)Cc1cc(=O)n(-c2nc3ccccc3s2)[nH]1 | 7.64 (active) |
| Cc1cccc(N(C)C(=O)c2cc(S(=O)(=O)N3CCCCC3)c[nH]2)c1 | inactive |
| Cc1ccc(NS(=O)(=O)c2ccc(-c3coc(C)n3)cc2)c(C)c1 | inactive |

| SMILES | B-score |
| --- | --- |
| C=C(C)c1cccc(C(C)(C)NC(=O)NCCN(CC)CC)c1 | inactive |
| CCCCCCSc1ccc([C@@H]2[C@@H]3C(=O)N(CC)C(=O)[C@@H]3[C@]3(C(=O)OC)CCCCN23)cc1OC | inactive |
| Cn1nc(C(F)(F)F)c(-c2ccc(F)cc2)c1NC(=O)CSCC(=O)O | inactive |
| COc1cc(OC)c(-n2cc(-c3ccc(Cl)cc3)[nH]c2=O)cc1Cl | inactive |
| CCOC(=O)c1cnc2ccc(F)cc2c1Nc1ccc2c(c1)OCCO2 | inactive |
| CCCNc1c(N)c(=O)c1=O | inactive |
| CC(C)CCn1cnc2c1c(=O)n(CC(=O)NC(N)=O)c(=O)n2Cc1ccccc1 | inactive |
| COc1ccc(C(=O)CN2C(=O)NC3(CCc4ccccc43)C2=O)c(OC)c1 (stereo not given) | inactive |
| Cc1ccsc1C1C(C#N)=C(N)OC2=C1C(=O)CC(C)C2 (stereo not given) | inactive |
| CCN(CC(=O)NC1CCS(=O)(=O)C1)S(=O)(=O)c1ccccc1 (stereo not given) | inactive |
| COC(=O)Cn1c(O)c(N=NC(=O)OC)c2ccccc21 | 7.73 (active) |
| COc1ccc(C2=CC(c3cccc(OC)c3)n3nnnc3N2)cc1 (stereo not given) | inactive |
| CCCCn1c(N)c(N(CCOC)C(=O)COc2c(C)cccc2C)c(=O)[nH]c1=O | inactive |
| Cc1cc(N2C(=O)c3ccc(C(=O)NCc4ccccc4)cc3C2=O)no1 | inactive |
| CCc1ccc(N(CC(=O)Nc2sc3c(c2C(=O)OC)CCCC3)S(C)(=O)=O)cc1 | 8.16 (active) |
| CN(C(=O)CCNC(=O)Cn1ccc2ccccc2c1=O)c1ccc(Br)cc1 | inactive |
| Cc1ccc(S(=O)(=O)n2nc(OC(=O)C(C)(C)C)cc2N)cc1 | inactive |
| CCOc1ccccc1Oc1cn[nH]c1-c1ccc(OC)cc1O | inactive |
| CN1C(=O)CC(c2ccccc2)C1=O (stereo not given) | inactive |
| COc1cccc(OC)c1C(=O)Nc1sc2c(c1C(N)=O)CCCC2 | inactive |
| CN(CC(=O)Nc1cccc(F)c1)C(=O)C1CC(=O)N(CCc2ccccc2)C1 (stereo not given) | inactive |
| Cc1cc(C(=O)N2CCC(C(=O)O)CC2)c(C(F)(F)F)o1 | inactive |
| CSc1ccc(CN2C(=O)NC3(CCCCCC3)C2=O)cc1 | inactive |
| CS(=O)(=O)C1=NN2C(=N)/C(=C\c3ccc(OCCOc4ccccc4)cc3)C(=O)N=C2S1 | inactive |

| SMILES | B-score |
| --- | --- |
| CCOc1ccc2nc(/N=C/c3nc(-c4ccccc4)oc3O)sc2c1 | 18.1 (active) |
| O=C(C[n+]1cc(Br)cc2ccccc21)c1ccc(F)cc1 | 9.24 (active) |
| CC1(C(=O)N/N=C/c2cc3c(cc2Br)OCO3)CC1(Br)Br (stereo not given) | 8.54 (active) |
| CCOCc1nnc(NC(=O)CCS(=O)(=O)Cc2ccccc2)s1 | inactive |
| CC1(C)CC(=O)c2cnc3nc4ccccc4n3c2C1 | inactive |
| COC(=O)c1ccc(/C=N/N2C(C)CCCC2C)cc1 (stereo not given) | 6.7 (active) |
| CCOc1cc(C(=O)Nc2ccc(S(=O)(=O)Nc3cnc4ccccc4n3)cc2)cc(OCC)c1OCC | inactive |
| COC(=O)C1=C(C)N(C)C(=S)NC1c1cc(OC)ccc1OC (stereo not given) | inactive |
| CC(=O)Nc1cccc(C(=O)OCN2C(=O)c3ccccc3C2=O)c1 | inactive |
| O=C(Nc1nc2c(F)cc(F)cc2s1)C1COc2ccccc2O1 (stereo not given) | 9.52 (active) |
| CCCc1ccc(OCCNC(=O)c2ccco2)cc1 | inactive |
| Brc1ccc(C2=CC(c3ccco3)n3ncnc3N2)cc1 (stereo not given) | inactive |
| Cc1ccc(NS(=O)(=O)c2ccc3c(c2)oc(=O)n3C)c(C)c1 | inactive |
| O=C(c1cccc(-n2cccc2)c1)N1CCN(S(=O)(=O)c2ccc(F)cc2)CC1 | inactive |
| O=C(Oc1ccc(F)cc1)N1CCOCC1 | inactive |
| O=C(Nc1cccc(Cl)c1)c1cc(S(=O)(=O)N2CCCCC2)c[nH]1 | inactive |
| CC(=O)N1N=C(c2ccncc2)OC1(Cc1ccccc1)Cc1ccccc1 | 7.85 (active) |
| COc1cc(C(=O)NCc2cc3cc(Cl)ccc3n2C)cc(OC)c1OC | inactive |
| Cn1c(S(=O)(=O)O)nc2ccccc21 | inactive |
| COc1ccc(-c2nc(N)ncc2-c2ccc(Cl)cc2)c(O)c1 | inactive |
| CC(C)C(=O)Nc1ccc2oc(=O)ccc2c1 | inactive |
| Cc1ccc2nc(Nc3ccccc3)cc(C)c2c1 | 14 (active) |
| CCOCc1nnc(NC(=O)CSc2ccc(C)cc2)s1 | inactive |
| CN(C)CCCO/N=C(\c1ccccc1)c1ccncc1 | inactive |
